Test results from PubChem BioAssay (NCI).
The panel holds about 83,000 compounds, 20% with a hit somewhere; the sample as a whole holds those more often.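 Step 1: grow cells in 96-well plates. Step 2: add test compound at a single concentration. Step 3: incubate 48 h. Step 4: record percent growth.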 Unmarked numbers belong to inactive results. The source made the active and inactive calls. Rule for the calls: active = growth percent below 10; inactive = the rest.

Experiments:
Test in all cases: NCI-60 one-dose screen, 48 h (100 = growth as untreated, 0 = no growth, -100 = all killed)
Settings in all cases: 10 µM unless noted
SR leukemia = test system: SR leukemia
RPMI-8226 leukemia = test system: RPMI-8226 leukemia
OVCAR-8 ovarian = test system: OVCAR-8 ovarian
OVCAR-5 ovarian = test system: OVCAR-5 ovarian
OVCAR-4 ovarian = test system: OVCAR-4 ovarian
SK-OV-3 ovarian = test system: SK-OV-3 ovarian
IGROV1 ovarian = test system: IGROV1 ovarian
OVCAR-3 ovarian = test system: OVCAR-3 ovarian
HS 578T breast = test system: HS 578T breast
NCI/ADR-RES ovarian = test system: NCI/ADR-RES ovarian
T-47D breast = test system: T-47D breast
BT-549 breast = test system: BT-549 breast
MDA-MB-435 melanoma = test system: MDA-MB-435 melanoma
SW-620 colon = test system: SW-620 colon
MCF7 breast = test system: MCF7 breast
HCT-116 colon = test system: HCT-116 colon
KM12 colon = test system: KM12 colon
MDA-MB-468 breast = test system: MDA-MB-468 breast
HCC-2998 colon = test system: HCC-2998 colon

Row | SMILES | growth (SR leukemia) | growth (RPMI-8226 leukemia) | growth (OVCAR-8 ovarian) | growth (OVCAR-5 ovarian) | growth (OVCAR-4 ovarian) | growth (SK-OV-3 ovarian) | growth (IGROV1 ovarian) | growth (OVCAR-3 ovarian) | growth (HS 578T breast) | growth (NCI/ADR-RES ovarian) | growth (T-47D breast) | growth (BT-549 breast) | growth (MDA-MB-435 melanoma) | growth (SW-620 colon) | growth (MCF7 breast) | growth (HCT-116 colon) | growth (KM12 colon) | growth (MDA-MB-468 breast) | growth (HCC-2998 colon)
1 | CCS(=O)(=O)N1CCCC(C(=O)Nc2nc3ccc(NC(=O)c4ccc(F)c(OC)c4F)cc3s2)C1 (centres undefined) | 27.8% | 30.4% | 57.7% | 101% | 39.4% | 70.2% | 80.9% | 62.3% | 47.6% | 52% | 7.96% (active) | 13.2% | 53.8% | 88.7% | 30.1% | 41% | 61.6% | 7.13% (active) | 
2 | COc1cc2c(c(OC)c1OC)C(=O)CC(c1cccc(NC(=O)c3cc(NC(=O)[C@H](C)N)ccc3Cl)c1)O2 (some centres undefined) | 9.41% (active) | 4.69% (active) | 9.03% (active) | 88% | 44.4% | 102% | 70.3% | 25.7% | 66.9% | 11.1% | 18.5% | -5.64% (active) | 2.82% (active) | 18.5% | 13.8% | 23.4% | 41.7% | 9.2% (active) | 
3 | COc1cc2oc(-c3cccc(C(=O)Nc4ccc(Cl)cc4)c3)cc(=O)c2c(OCCNC(=O)[C@@H](N)CCC(=O)O)c1OC | 42.7% | 25.5% | 73.7% | 76.9% | 91.9% | 88.8% | 62.9% | 113% | 88.9% | 97.4% | 73.7% | 84.5% | 88.6% | 106% | 61% | 58.7% | 93.2% | 74.5% | 
4 | COc1ccc(-c2ccc(SCC(=O)Nc3ccc(S(N)(=O)=O)cc3Br)nn2)cc1 | 92.7% | 85.8% | 48.7% | 99.6% | 38% | 62.3% | 105% | 98.3% | 44.8% | 95.3% | 76.9% | 49.3% | 108% | 91.3% |  | 79.4% | 88.7% | 86.9% | 99.3%
5 | CN(C)CCCNC(=O)c1cc(NC(=O)c2cc(NC(=O)c3ccc(C#Cc4ccccc4)cc3)cn2C)cn1C | -46.3% (active) | -49% (active) | -0.647% (active) | 36.8% | 43.6% | 46.5% | 34.3% | -2.81% (active) | 31.7% | 56.6% | -14.9% (active) | -15% (active) | -63.3% (active) | -12.9% (active) | -93.3% (active) | -92.4% (active) | -64% (active) | -93.8% (active) | 
6 | COc1c(F)ccc(C(=O)Nc2ccc3nc(NC(=O)C4CCCN(S(=O)(=O)c5cccc(Cl)c5)C4)sc3c2)c1F (centres undefined) | 44.5% | 42.8% | 98.8% | 102% | 83.1% | 105% | 81.6% | 105% | 62.6% | 80.5% | 53.1% | 76% | 90.9% | 98.6% |  | 64.4% | 82.2% | 88.8% | 102%
7 | COc1ccc2c(c1)c(-c1cc3nc(-c4cn(C)c5ncc(Br)cc45)cc(N)n3n1)cn2C | -6.89% (active) | -0.77% (active) | -48.8% (active) | -47.6% (active) | 17.3% | -55.6% (active) | -25.8% (active) | -18.6% (active) | -18.6% (active) | -30.3% (active) | -60.3% (active) | -78.5% (active) | -67.3% (active) | -64.1% (active) |  | -100% (active) | -61% (active) | -81.4% (active) | -94.3% (active)
8 | COc1cc2c(c(OC)c1OC)C(=O)CC(c1cccc(NC(=O)c3cc(NC(=O)[C@H](CO)NC(=O)OC(C)(C)C)ccc3Cl)c1)O2 (some centres undefined) | 19.4% | 17.9% | 21.9% | 86.8% | 47.9% | 81.7% | 36.8% | 27.4% | 28.7% | 76.4% | 13.5% | -3.14% (active) | 10.1% | 44% | 12.2% | 14.4% | 14.5% | 19.8% | 
9 | COc1ccc(-c2ccnc(SCc3cc4ccccc4[nH]c3=O)n2)cc1OC | 40.3% | 45% | 0.24% (active) | -41% (active) | -2.39% (active) | -69.7% (active) | 10.9% | 20.7% | -23.6% (active) | -40.7% (active) | -5.29% (active) | -58.3% (active) | 14.8% | 48.8% |  | 2.06% (active) | 33.7% | -8.96% (active) | 5.44% (active)
10 | Cn1cc(-c2nc(N)nnc2-c2c[nH]c3ccc(Br)cc23)c2cccnc21 | 29.1% | 45% | 47.9% | 80.3% | 71.1% | 61.8% | 46.2% | 29.2% | 33.9% | 78.7% | 62.5% | 33.9% | 12% | 39.9% | 21.4% | 21.2% | 33.9% | 44.6% | 
11 | COc1ccc2c(c1)c(/C=N/Nc1ccc3ccccc3n1)cn2C | -17.3% (active) | -26.7% (active) | 28.9% | 7.2% (active) | 12.3% | 54% | 16.4% | -34.2% (active) | 18.2% | 2.35% (active) | 3.98% (active) | 51.4% | 11.2% | -67.3% (active) |  | -99.5% (active) | -66.5% (active) | -41.6% (active) | -59.6% (active)
12 | O=C(/C=C/Nc1ccc2oc(=O)ccc2c1)c1cc2cc(Br)ccc2oc1=O | 99.2% | 103% | 104% | 108% | 102% | 99.8% | 105% | 122% | 92.6% | 109% | 94.4% | 87.9% | 103% | 105% |  | 101% | 111% | 98.9% | 113%
13 | Cn1cc(-c2cc3nc(-c4cn(C)c5ncc(Br)cc45)cc(N)n3n2)c2cc(Cl)ccc21 | -28.1% (active) | -4.61% (active) | -54.4% (active) | -81.4% (active) | -59.4% (active) | -69.2% (active) | -73.1% (active) | -54.4% (active) | -36.1% (active) | -58.4% (active) | -62% (active) | -78.8% (active) | -88.4% (active) | -81.5% (active) |  | -89.3% (active) | -58.5% (active) | -88.5% (active) | -99.1% (active)
